Most compounds without a hit are left out; they make up all but 4.8% or so of the library.
DAX1 inh-1: blocks DAX1 repression of SF-1 activated StAR promoter; HEK293T StAR-luciferase reporter, SF-1/DAX-1 repression relief; inhibition, % at 6.8 µM; 370,000 tested, 1.1% active;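 active = inhibition above the mean over all tested compounds plus 3 SD, cut at about 3.6% in these data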;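 note: 0% = DAX-1 cells with DMSO and 100% = cells lacking DAX-1 with DMSO; higher inhibition means more luminescence from relief of DAX-1 repression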
DAX1 inh-2: inhibitors of human orphan nuclear receptor DAX1 (NR0B1); inhibition, % at 6.75 µM; HEK293 Gal4-DAX1 luciferase reporter, luminescence; AID 504766; P51843; 340,000 tested, 0.99% active;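 active = inhibition above the mean over all tested compounds plus 3 SD, cut at about 4.2% in these data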;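 note: 0% = DAX1-transfected cells with DMSO and 100% = empty-vector control cells with DMSO; inhibition shows as a rise in luminescence from relieved DAX1 repression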
Target sequence (P51843 207-470 limits assumed): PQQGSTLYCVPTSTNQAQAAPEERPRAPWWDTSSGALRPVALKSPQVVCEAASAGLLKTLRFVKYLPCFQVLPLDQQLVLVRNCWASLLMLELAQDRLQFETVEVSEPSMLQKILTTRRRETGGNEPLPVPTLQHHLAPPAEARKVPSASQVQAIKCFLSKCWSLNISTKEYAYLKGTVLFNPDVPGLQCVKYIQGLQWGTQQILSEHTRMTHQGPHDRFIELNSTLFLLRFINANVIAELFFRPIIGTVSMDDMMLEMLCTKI
hcDAF12 agonist: activators of H. contortus DAF-12 nuclear receptor; HEK293 hcDAF-12 lit1-tk-luc reporter, luminescence; 0% DMSO, 100% Δ7-dafachronic acid; activation, % at 6.8 µM; 370,000 tested, 1.4% active; AID 652067;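 active = activation above the mean of all tested compounds plus 3 SD, cut at about 5.5% in these data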;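 note: 100% = response to 3 µM Δ7-dafachronic acid high control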
ssDAF-12 act: activators of S. stercoralis DAF-12 nuclear receptor; 370,000 tested, 1% active; AID 652126; activation, % at 6.8 µM; HEK293 ssDAF-12/GRIP1 lit1-tk-luc reporter, luminescence; % of 3 µM dafachronic acid response;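 active = activation above the mean over all tested compounds plus 3 SD, cut at about 0.9% in these data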;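 note: 0% = DMSO-only wells and 100% = 3 µM delta7-dafachronic acid wells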
hgDAF12 agonist: activates the H. glycines DAF-12 receptor ligand-binding domain | HEK293 GAL4-hgDAF12 UAS-luciferase reporter, agonist luminescence; normalized to butyrate control | activation, % at 6.8 µM | 370,000 tested, 1.8% active | AID 687014;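 active = activation above a cutoff set at the mean of all screened compounds plus 3 SD, cut at about 10% in these data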;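 note: 0% = DMSO wells and 100% = sodium butyrate wells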
SMARCA2 activ: SMARCA2 function activation, primary screen | 370,000 tested, 1% active | activation, % at 9.1 µM | MG213 cells, MMTV-luciferase reporter, dexamethasone, overnight; in the data active = activation above about 7.8%;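 note: 0% = vehicle wells and 100% = reference activator wells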
An asterisk follows results filed as active; / = not tested or not shown.

SMILES	DAX1 inh-1	DAX1 inh-2	hcDAF12 agonist	ssDAF-12 act	hgDAF12 agonist	SMARCA2 activ
COc1cc2c(C#CCCO)c(-c3ccc(C#N)cc3)oc(=O)c2cc1OC	-0.1	0.8	-2.7	-0.9	-0.5	2.4
COc1ccc2cc(C#N)c(SCC(=O)N3CCCC3)nc2c1	-0.6	-0.3	-2.5	-1.0	4.2	1.9
CC(C)CN1C(=O)N2CCc3ccccc3C2CS1(=O)=O (stereo not given)	0.8	/	0.0	-0.7	2.5	0.7
COc1ccc(C2C(C(=O)Nc3c(C)cccc3C)CCC(=O)N2c2ccc(OC)cc2)cc1 (stereo not given)	-0.9	/	0.1	-0.5	-2.0	-5.0
CCOc1cc(NC(=S)NC)c(OCC)cc1NC(=O)c1cccs1	0.8	5.0*	1.5	-1.4	-3.3	-1.6
Cc1csc(N/N=C/c2ccccn2)n1	2.3	-1.9	6.2*	1.3*	9.3	-1.5
O=C(O)c1nccnc1C(=O)NCCc1c[nH]c2ccccc12	0.3	1.4	5.6*	-0.2	-0.6	-2.5
CC1=NN(c2ccccc2)C(=O)C1c1ccccc1 (stereo not given)	-0.7	-0.7	-1.6	-1.3	0.3	-1.9
NS(=O)(=O)c1ccc2nc(NC(=O)Nc3ccccc3F)sc2c1	1.8	1.5	4.5	-0.4	10.4*	4.0
CCOC(=O)c1c(C)oc2c1c1c(c3ccccc32)OCN(Cc2cccnc2)C1	/	0.3	/	/	/	/
Cc1ccc(-c2nc3ccccc3o2)cc1NC(=O)c1ccc2c(c1)OCO2	3.6*	2.1	3.8	2.0*	11.4*	2.5
COC(=O)c1cc(NC(=O)NC2CCCCN(Cc3ccc(Cl)cc3)C2=O)cc(C(=O)OC)c1 (stereo not given)	-1.5	/	-3.3	-1.1	-0.4	4.9
O=C(O)CCC(=O)Nc1cccc2cccnc12	0.2	5.2*	-1.1	-0.5	-1.4	-0.7
COC(=O)[C@]12CCCCC=C1N(Cc1ccc(OC)cc1)C(=O)[C@@H]2CC(=O)N1CCCC1	-0.9	/	-1.1	-1.6	-3.1	-3.6
Cc1cc(N2CCNC[C@@H]2C)ccc1N1CCS(=O)(=O)CC1	0.7	/	2.4	-1.6	4.0	-1.3
Nc1[nH]c(C(=O)c2ccccc2)c(-c2ccc3ccccc3c2)c1C(=O)NCc1cccc2ccccc12	0.2	/	0.8	-1.3	-0.6	-6.5
COc1ccc(N=Nc2c(N)nn(C)c2N)cc1	2.6	3.9	1.0	1.2*	9.5	6.4
COc1ccc(N(C)S(=O)(=O)c2cccc(C(=O)OCC(=O)c3c(N)n(C)c(=O)n(C)c3=O)c2)cc1	-1.0	-3.6	-1.1	2.5*	0.0	-3.6
COP(=O)(O)C(COCCC(CC(C)C)NC(=O)OCc1ccccc1[N+](=O)[O-])NC(=O)OCc1ccccc1 (stereo not given)	/	/	-0.2	-2.0	5.9	/
Cc1ccc(NC(=O)C=NOCC(=O)Nc2cc(C)cc(C)c2)cc1	-1.1	1.2	1.1	0.5	3.5	2.9
COc1ccc(NC(=O)C(c2cc3ccccc3o2)n2c(=O)c(-c3cc4ccccc4[nH]3)nc3ccccc32)cc1 (stereo not given)	0.4	/	5.8*	1.3*	3.2	3.3
O=C(O)C1CN(c2ncccc2[N+](=O)[O-])C1	-0.4	1.1	-1.8	-0.4	0.9	-1.6
CN1CCN(NC(=O)CN2C(=O)S/C(=C\c3c(Cl)cccc3Cl)C2=O)CC1	-0.5	5.2*	0.1	-0.8	-0.9	-1.5
COc1cccc(/C=C/C(=O)Nc2cccc(C(C)=O)c2)c1OC	1.5	-0.1	0.4	-1.4	9.8	0.8
COC(=O)[C@]12C[C@H](CC(=O)NCCCN3CCCC3=O)C(=O)N(CCC3=CCCCC3)C1=C[C@H](C(C)C)O[C@@H]2C1CC1	-0.2	/	-2.1	-2.1	-3.1	-3.0
SMILES	DAX1 inh-1	DAX1 inh-2	hcDAF12 agonist	ssDAF-12 act	hgDAF12 agonist	SMARCA2 activ
COC(=O)[C@]12C[C@H](CC(=O)NCC3CCCCC3)C(=O)N(Cc3ccco3)C1=C[C@H](C1CCCC1)O[C@@H]2C	-0.9	/	-0.8	-0.1	-2.2	-3.3
Cc1ccc2nc3sc(C(=O)N4CCOCC4)c(N)c3cc2c1	3.7*	1.3	6.5*	0.7	8.6	0.6
CC(C)(C)c1ccc(C(=O)N2CCCC2)s1	0.7	5.8*	0.2	-0.3	1.9	0.4
COc1ccc(/C=C/C(=O)c2ccc(Cl)cc2)c(OC)c1	1.8	0.6	0.9	-1.4	15.6*	7.2
COC(=O)C1=C(C)N(C)C(=NCc2cccc(C(F)(F)F)c2)NC1c1cccc(F)c1 (stereo not given)	-1.1	/	-1.2	-0.7	1.3	-4.0
Cc1ccc2c(c1)-c1c(cnn1CC(=O)NCCc1ccc(Cl)cc1)CO2	-1.0	/	-1.6	-1.3	0.0	-5.6
COc1ccccc1N1CCN(C(=O)/C=C/c2ccco2)CC1	0.3	1.7	-2.3	-0.4	1.7	-0.3
Cc1cc(O)ccc1Nc1nc(-c2cccnc2)cs1	1.7	0.6	2.1	-0.4	11.8*	0.5
Clc1ccc(-c2nc3c4ccccc4ccn3c2Cc2cccc(Cl)c2)cc1	0.8	/	5.9*	0.9	7.0	2.0
COc1cccc(/C=C2\SC(N)=NC2=O)c1OS(=O)(=O)c1ccccc1	1.1	0.7	-0.6	1.1*	0.6	3.2
CN(Cc1ccccc1)S(=O)(=O)c1cccc(C(=O)OCc2cccc([N+](=O)[O-])c2)c1	0.2	/	-0.8	-1.3	7.5	-1.5
O=c1c2cc3cc(Cl)ccc3nc2ncn1CCc1c[nH]c2ccccc12	0.6	/	5.5	1.5*	4.6	-3.9
CCCCn1c(N)c(N(CC(C)C)C(=O)c2ccc(S(=O)(=O)N(CC)c3ccccc3)cc2)c(=O)[nH]c1=O	-0.2	1.4	1.0	1.4*	-2.3	-0.1
CN(C)S(=O)(=O)c1cc(NC(=O)CN2CCc3ccccc32)ccc1Cl	0.5	-0.7	4.8	1.0*	6.3	-1.7
COc1ccc(N/C=C/C(=O)c2ccccc2)cc1	4.4*	-3.0	5.4	1.0*	12.5*	4.6
COc1ccc(-c2cccc3c4c([nH]c23)[C@@H]2C[C@H]3[C@@H](C(=O)N2CC4)[C@H](C)ON3C)cc1	-0.1	/	-0.8	-1.6	4.0	-4.5
O=C(Nc1c(C(=O)O)[nH]c2ccccc12)NC1CCCCC1	-0.6	0.7	3.3	1.2*	6.1	3.1
O=C(NCc1cccs1)C1C2C=CC3(CN(Cc4ccccc4)C(=O)C13)O2 (stereo not given)	0.1	/	1.3	-1.0	-1.4	2.7
Cc1ccc(/C=C/C(=O)Nc2cccnc2)o1	0.2	1.3	1.0	1.0*	1.5	-0.7
COC(=O)c1[nH]c2ccc(C)cc2c1NC(=O)NC1CCCCC1	0.1	0.8	-0.4	-1.5	1.4	4.1
O=C(c1ccc(-c2ccccc2)cc1)N1CCN(c2ccccc2)CC1	0.5	4.8*	0.9	0.7	5.0	3.8
Cc1cccc(OCC(=O)NCC(=O)N=Nc2c(O)[nH]c3ccc([N+](=O)[O-])cc23)c1	0.1	6.1*	3.2	0.2	2.9	0.2

Source: PubChem BioAssay
